Laboratory results taken from PubChem BioAssay (Tox21).
A number with no mark means an inactive call. Inconclusive results are not listed. Entries that show only a call come without a potency. Calls of active or inactive are those of the source. Unless noted, the call rests on the fitted dose curve; in most records, active means well fitted curve in the direction sought with a large enough effect in the repeat runs; inconclusive means weak or mixed curves; inactive means no such curve, though single readings can be large; an effect the other way counts as inactive or inconclusive.

Test system: not listed separately
Assay: qHTS assay to identify small molecule agonists of the androgen receptor (AR) signaling pathway in the presence of an antagonist - cell viability counter screen (AID 1259379);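 further: MDA-kb2 human breast cancer cells carrying an MMTV luciferase reporter; nearly all actives have a fitted effect of over 25% in size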
Settings: MDA-kb2 viability, CellTiter-Fluor, 16 h; series mostly up to 92.4 µM
Method in brief: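 Nilutamide-containing (3.0uM final) MDA-kb2 cultures, 3,000 cells/well, were treated with compounds across 15 concentrations. After 16 hr at 37C with no CO2, cell viability was determined by CellTiter-Fluor fluorescence in the luciferase assay wells.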

Row | SMILES | Potency | activity change, negative = cytotoxicity
1 | O=C(NCc1cccnc1)Nc1ccc([N+](=O)[O-])cc1 | inactive | –
2 | O=C(CBr)Nc1ccc(Cl)cc1C(=O)c1ccccc1F | inactive | –
3 | ClCC(Br)CBr (centres undefined) | inactive | –
4 | COc1c(C(C)(C)C)cc([N+](=O)[O-])c(C)c1[N+](=O)[O-] | inactive | –
5 | c1ccoc1 | inactive | –
6 | CCCC(=O)Cl | inactive | –
7 | Nc1nc(=S)[nH][nH]1 | inactive | –
8 | Brc1ccc(Oc2ccccc2)cc1 | inactive | –
9 | CCOP(=S)(OCC)SCSCC | inactive | –
10 | ClC=C(Cl)Cl | inactive | –
11 | COC(N)=O | inactive | –
12 | CCC(Cl)CCl (centres undefined) | inactive | –
13 | CCCN(CCCl)c1c([N+](=O)[O-])cc(C(F)(F)F)cc1[N+](=O)[O-] | inactive | –
14 | Cn1cc[n+](C)c1 (tested in a mixture with another compound) | inactive | –
15 | COc1cc(Cl)c(OC)cc1Cl | inactive | –
16 | COCCOCCO | inactive | –
17 | CC(=O)[C@H]1CC[C@H]2[C@@H]3CC[C@H]4C[C@](C)(O)CC[C@]4(C)[C@H]3CC[C@]12C | inactive | –
18 | CCBr | inactive | –
19 | COc1nn(CSP(=S)(OC)OC)c(=O)s1 | inactive | –
20 | O=C(O)COc1ccc(Cl)cc1 | inactive | –
21 | CO[C@@H]1[C@H](OC(=O)NC(=O)CCl)CC[C@]2(CO2)[C@H]1[C@@]1(C)O[C@@H]1CC=C(C)C | – | -2.66% [at 19 µM]
22 | CCCCNP(N)(N)=S | inactive | –
23 | CCOP(=S)(OCC)Oc1cc(Cl)c(Br)cc1Cl | inactive | –

Test system: not listed separately
Assay: qHTS assay to identify small molecule agonists of the estrogen receptor beta (ER-beta) signaling pathway - cell viability counter screen (AID 1259380); further: nearly all actives have a fitted effect of over 30% in size; further: potency means the concentration at half of the fitted maximal effect
Settings: ER-beta-bla HEK293T viability, CellTiter-Glo luminescence, 16 h; series mostly up to 92.4 µM
Method in brief: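 Steps: plate ER-beta-UAS-bla HEK293T cells, rest 6 hr; add compounds in DMSO; incubate 16 hr at 37C, 5% CO2; add FRET substrate 2 hr; add CellTiter-Glo, wait 30 min at room temperature; read luminescence.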

Row | SMILES | Potency
24 | CC[C@H]1C[C@H]2[C@@H]3CCC4=CC(=O)CC[C@@H]4[C@H]3CC[C@]2(C)[C@H]1O | inactive
25 | O=C(CBr)Nc1ccc(Cl)cc1C(=O)c1ccccc1F | inactive
26 | ClCC(Br)CBr (centres undefined) | inactive
27 | COc1c(C(C)(C)C)cc([N+](=O)[O-])c(C)c1[N+](=O)[O-] | inactive
28 | c1ccoc1 | inactive
29 | CCCC(=O)Cl | inactive
30 | Nc1nc(=S)[nH][nH]1 | inactive
31 | O=[N+]([O-])c1ccc(F)c([N+](=O)[O-])c1 | inactive
32 | CCOP(=O)(OCC)O/C(=C/Cl)c1ccc(Cl)cc1Cl | inactive
33 | CCOP(=S)(OCC)SCSCC | inactive
34 | ClC=C(Cl)Cl | inactive
35 | CCC(Cl)CCl (centres undefined) | inactive
36 | CCCN(CCCl)c1c([N+](=O)[O-])cc(C(F)(F)F)cc1[N+](=O)[O-] | inactive
37 | Cn1cc[n+](C)c1 (tested in a mixture with another compound) | inactive
38 | C=CC(C)=O | inactive
39 | O=C(NC(=O)c1c(F)cccc1F)Nc1ccc(OC(F)(F)C(F)OC(F)(F)F)c(Cl)c1 (centres undefined) | inactive
40 | COc1cc(Cl)c(OC)cc1Cl | inactive
41 | Clc1ccc(C(OCCN2CCCCC2)c2ccccc2)cc1 (centres undefined) | 18.8 µM (active)
42 | CCOP(=S)(Oc1ccc([N+](=O)[O-])cc1)c1ccccc1 (centres undefined) | inactive
43 | CC(=O)[C@H]1CC[C@H]2[C@@H]3CC[C@H]4C[C@](C)(O)CC[C@]4(C)[C@H]3CC[C@]12C | inactive
44 | CCBr | inactive
45 | CN(N=O)c1ccc([N+](=O)[O-])cc1 | inactive
46 | O=C(O)COc1ccc(Cl)cc1 | inactive
47 | CN1C(=O)C(O)N=C(c2ccccc2)c2cc(Cl)ccc21 (centres undefined) | inactive
48 | CCCCNP(N)(N)=S | inactive
49 | OCCCBr | inactive
50 | Cl/C=C\C[N+]12CN3CN(CN(C3)C1)C2 | inactive
51 | CCOP(=S)(OCC)Oc1cc(Cl)c(Br)cc1Cl | inactive

Biological target: Androgen receptor (Homo sapiens) (UniProt P10275)
Sequence (P10275 whole entry, looked up): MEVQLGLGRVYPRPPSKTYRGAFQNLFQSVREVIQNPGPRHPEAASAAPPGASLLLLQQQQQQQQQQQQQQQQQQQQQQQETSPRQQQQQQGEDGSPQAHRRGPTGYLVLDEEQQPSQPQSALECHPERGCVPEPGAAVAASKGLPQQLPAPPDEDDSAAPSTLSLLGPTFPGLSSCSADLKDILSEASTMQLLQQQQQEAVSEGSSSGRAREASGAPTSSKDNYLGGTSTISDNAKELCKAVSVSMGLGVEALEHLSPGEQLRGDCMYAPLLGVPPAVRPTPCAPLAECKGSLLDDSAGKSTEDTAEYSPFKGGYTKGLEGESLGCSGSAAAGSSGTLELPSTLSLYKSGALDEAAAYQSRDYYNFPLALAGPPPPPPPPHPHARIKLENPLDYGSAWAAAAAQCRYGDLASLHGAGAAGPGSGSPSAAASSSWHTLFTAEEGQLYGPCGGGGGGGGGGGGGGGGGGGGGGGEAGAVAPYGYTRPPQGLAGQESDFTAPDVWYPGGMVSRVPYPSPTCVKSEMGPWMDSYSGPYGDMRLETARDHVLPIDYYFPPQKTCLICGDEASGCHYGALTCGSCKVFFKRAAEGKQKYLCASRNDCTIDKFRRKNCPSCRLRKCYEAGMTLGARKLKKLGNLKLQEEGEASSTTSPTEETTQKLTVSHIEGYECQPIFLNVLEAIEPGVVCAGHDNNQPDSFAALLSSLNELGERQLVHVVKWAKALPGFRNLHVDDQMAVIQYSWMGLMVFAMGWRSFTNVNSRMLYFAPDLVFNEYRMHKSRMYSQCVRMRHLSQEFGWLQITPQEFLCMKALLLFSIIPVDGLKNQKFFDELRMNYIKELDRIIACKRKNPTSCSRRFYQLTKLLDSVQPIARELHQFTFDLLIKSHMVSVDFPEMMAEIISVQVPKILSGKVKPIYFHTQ
Assay: qHTS assay to identify small molecule agonists of the androgen receptor (AR) signaling pathway in the presence of an antagonist (AID 1259381; calls by dose curve; further: nearly all actives have a fitted effect of over 15% in size)
Settings: MDA-kb2 MMTV-luciferase, AR agonist + nilutamide, 16 h; series mostly up to 92.4 µM
Method in brief: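 Reporter-gene luminescence from MDA-kb2 cells exposed 16hr at 37C (0% CO2) to 15-point compound titrations with 3.0uM final nilutamide as AR antagonist.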

Row | SMILES | Potency | activation
52 | O=C(CBr)Nc1ccc(Cl)cc1C(=O)c1ccccc1F | inactive | –
53 | CO[C@@H]1[C@H](OC(=O)NC(=O)CCl)CC[C@]2(CO2)[C@H]1[C@@]1(C)O[C@@H]1CC=C(C)C | – | -3.01% [at 19 µM]
54 | Cl/C=C\C[N+]12CN3CN(CN(C3)C1)C2 | inactive | –
55 | CCOP(=S)(OCC)Oc1cc(Cl)c(Br)cc1Cl | inactive | –

Test system: not listed separately
Assay: qHTS assay to identify small molecule antagonists of the estrogen receptor beta (ER-beta) signaling pathway - cell viability counter screen (AID 1259382);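 further: HEK293T cells carrying ER-beta-UAS-bla reporter stimulated with estradiol; nearly all actives have a fitted effect of over 55% in size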
Settings: ER-beta-UAS-bla HEK293T viability, CellTiter-Glo luminescence, 16 h; series mostly up to 92.4 µM
Method in brief: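 Viability is scored by CellTiter-Glo luminescence (30 min, room temperature) in ER-beta-UAS-bla HEK293T wells already read for reporter fluorescence. Compound exposure lasts 16 hr at 37C alongside 1nM 17-beta-estradiol in charcoal-stripped serum medium.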

Row | SMILES | Potency | activity change, negative = cytotoxicity
56 | O=C(NCc1cccnc1)Nc1ccc([N+](=O)[O-])cc1 | inactive | –
57 | CC[C@H]1C[C@H]2[C@@H]3CCC4=CC(=O)CC[C@@H]4[C@H]3CC[C@]2(C)[C@H]1O | inactive | –
58 | O=C(CBr)Nc1ccc(Cl)cc1C(=O)c1ccccc1F | inactive | –
59 | ClCC(Br)CBr (centres undefined) | inactive | –
60 | COc1c(C(C)(C)C)cc([N+](=O)[O-])c(C)c1[N+](=O)[O-] | inactive | –
61 | c1ccoc1 | inactive | –
62 | CCCC(=O)Cl | inactive | –
63 | Nc1nc(=S)[nH][nH]1 | inactive | –
64 | Brc1ccc(Oc2ccccc2)cc1 | inactive | –
65 | O=[N+]([O-])c1ccc(F)c([N+](=O)[O-])c1 | inactive | –
66 | CCOP(=O)(OCC)O/C(=C/Cl)c1ccc(Cl)cc1Cl | inactive | –
67 | CCOP(=S)(OCC)SCSCC | inactive | –
68 | ClC=C(Cl)Cl | inactive | –
69 | COC(N)=O | inactive | –
70 | CCC(Cl)CCl (centres undefined) | inactive | –
71 | CCCN(CCCl)c1c([N+](=O)[O-])cc(C(F)(F)F)cc1[N+](=O)[O-] | inactive | –
72 | Cn1cc[n+](C)c1 (tested in a mixture with another compound) | inactive | –

Row | SMILES | Potency | activity change, negative = cytotoxicity
73 | C=CC(C)=O | inactive | –
74 | O=C(NC(=O)c1c(F)cccc1F)Nc1ccc(OC(F)(F)C(F)OC(F)(F)F)c(Cl)c1 (centres undefined) | inactive | –
75 | COc1cc(Cl)c(OC)cc1Cl | inactive | –
76 | COCCOCCO | inactive | –
77 | Clc1ccc(C(OCCN2CCCCC2)c2ccccc2)cc1 (centres undefined) | inactive | –
78 | CCOP(=S)(Oc1ccc([N+](=O)[O-])cc1)c1ccccc1 (centres undefined) | inactive | –
79 | CC(=O)[C@H]1CC[C@H]2[C@@H]3CC[C@H]4C[C@](C)(O)CC[C@]4(C)[C@H]3CC[C@]12C | inactive | –
80 | CCBr | inactive | –
81 | COc1nn(CSP(=S)(OC)OC)c(=O)s1 | inactive | –
82 | CN(N=O)c1ccc([N+](=O)[O-])cc1 | inactive | –
83 | O=C(O)COc1ccc(Cl)cc1 | inactive | –
84 | CN1C(=O)C(O)N=C(c2ccccc2)c2cc(Cl)ccc21 (centres undefined) | inactive | –
85 | CO[C@@H]1[C@H](OC(=O)NC(=O)CCl)CC[C@]2(CO2)[C@H]1[C@@]1(C)O[C@@H]1CC=C(C)C | – | -10.8% [at 19 µM]
86 | CCCCNP(N)(N)=S | inactive | –
87 | OCCCBr | inactive | –
88 | Cl/C=C\C[N+]12CN3CN(CN(C3)C1)C2 | inactive | –
89 | CCOP(=S)(OCC)Oc1cc(Cl)c(Br)cc1Cl | inactive | –
